In PubChem BioAssay:
Unmarked numbers belong to inactive results. For some of these results: Results with a measured potency or affinity are listed apart. Calls of active or inactive are those of the source. Unless noted, no rule for the calls is given here.

Assays:
[1] = antimalarial activity against Dd2 strain (AID 2302;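 active = growth inhibition above 50% at the single 2 µM test dose, taken to imply half-maximal potency below 2 µM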;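 also: 0% = DMSO untreated growth and 100% = chloroquine plus artemisinin killed control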); settings: P. falciparum Dd2 in RBCs, LDH growth readout, 72 h; at 2 µM; stronger effect = higher value
[2] = HepG2 cytotoxicity, primary screen, cytotoxicity control for P. falciparum antimalarial project, cell-based, ATP luminescence (AID 2303;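 active = inhibition above 50%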;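 also: 0% = DMSO wells and 100% = digitonin-killed cells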); settings: HepG2 viability, 24-48 h, at 10 µM, stronger effect = higher value
[3] = biological target: L-lactate dehydrogenase (Plasmodium falciparum (isolate CDC / Honduras)) (UniProt Q27743); experiment: PfLDH activity inhibition – cell lysate, 3D7 strain, counter-screen for P. falciparum growth inhibition project (AID 2304);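 also: 0% = vehicle and 100% = reference inhibitor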; settings: P. falciparum 3D7 crude extract, LDH APAD/NBT absorbance; at 2 µM; stronger effect = higher value
Sequence of L-lactate dehydrogenase (Plasmodium falciparum (isolate CDC / Honduras)) (Q27743 whole entry, looked up): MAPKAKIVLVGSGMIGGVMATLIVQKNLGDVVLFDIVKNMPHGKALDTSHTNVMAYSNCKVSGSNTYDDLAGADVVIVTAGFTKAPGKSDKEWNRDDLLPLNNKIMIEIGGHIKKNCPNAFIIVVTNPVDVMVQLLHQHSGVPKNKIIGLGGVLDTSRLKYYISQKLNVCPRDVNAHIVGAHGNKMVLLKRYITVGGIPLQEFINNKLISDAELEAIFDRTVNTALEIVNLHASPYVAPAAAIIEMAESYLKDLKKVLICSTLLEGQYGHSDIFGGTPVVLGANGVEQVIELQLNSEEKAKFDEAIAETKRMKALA

[4] = inhibition of 3D7 malaria parasite growth – strain 3D7 (AID 2306);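 also: 0% = DMSO wells and 100% = chloroquine plus artemisinin control wells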; settings: P. falciparum 3D7 erythrocytic growth, LDH absorbance, 72 h; at 2 µM; stronger effect = higher value
[5] = biological target: Calcium-dependent protein kinase 1 (Plasmodium falciparum (isolate 3D7)) (UniProt P62344); experiment: PfCDPK1 kinase inhibitors, biochemical, TCAMS library (AID 1159585; cut-off not given, nearly all actives have IC50 up to about 0.98 µM;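 also: inhibitors leave more ATP so luminescence rises with inhibition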); settings: recombinant PfCDPK1, Kinase-Glo ATP depletion luminescence
Sequence of Calcium-dependent protein kinase 1 (Plasmodium falciparum (isolate 3D7)) (P62344 whole entry, looked up): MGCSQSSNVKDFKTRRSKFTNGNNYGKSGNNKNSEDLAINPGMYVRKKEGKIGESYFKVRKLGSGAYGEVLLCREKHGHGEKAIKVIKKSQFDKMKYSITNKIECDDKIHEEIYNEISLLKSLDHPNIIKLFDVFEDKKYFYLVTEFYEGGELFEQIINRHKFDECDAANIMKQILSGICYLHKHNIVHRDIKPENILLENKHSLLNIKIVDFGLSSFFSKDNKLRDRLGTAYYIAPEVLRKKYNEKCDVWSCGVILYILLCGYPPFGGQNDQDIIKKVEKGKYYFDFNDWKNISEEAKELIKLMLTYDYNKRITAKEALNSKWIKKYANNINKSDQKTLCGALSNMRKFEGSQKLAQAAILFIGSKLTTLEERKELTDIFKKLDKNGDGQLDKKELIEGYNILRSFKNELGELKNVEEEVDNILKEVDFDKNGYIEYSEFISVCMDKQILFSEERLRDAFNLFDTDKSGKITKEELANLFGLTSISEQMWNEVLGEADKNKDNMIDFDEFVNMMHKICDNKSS

[6] = biological target: Plasmodium falciparum protein kinase 6 (PK6, PF3D7_1337100) (UniProt Q8IDW1); experiment: PfPK6 kinase inhibitors, biochemical, TCAMS library (AID 1159586); settings: recombinant PfPK6, Kinase-Glo ATP depletion luminescence
Sequence of Plasmodium falciparum protein kinase 6 (PK6, PF3D7_1337100) (Q8IDW1 1-305): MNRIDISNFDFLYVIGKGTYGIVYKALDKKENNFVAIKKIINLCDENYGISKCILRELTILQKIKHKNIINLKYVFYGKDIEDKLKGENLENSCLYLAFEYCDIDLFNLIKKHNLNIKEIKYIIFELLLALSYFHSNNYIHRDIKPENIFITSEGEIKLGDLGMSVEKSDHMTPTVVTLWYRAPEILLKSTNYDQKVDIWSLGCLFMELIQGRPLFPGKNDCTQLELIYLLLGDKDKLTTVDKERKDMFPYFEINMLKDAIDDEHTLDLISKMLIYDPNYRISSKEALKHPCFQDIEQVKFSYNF

[7] = biological target: Protein kinase 7 (PK7), Plasmodium falciparum 3D7 (PF3D7_0213400) (UniProt Q7YTF7); experiment: inhibition of Plasmodium PK7 catalytic activity – biochemical, TCAMS antimalarial set, Kinase-Glo luminescence (AID 1159587); settings: recombinant PfPK7, Kinase-Glo ATP depletion luminescence
Sequence of Protein kinase 7 (PK7), Plasmodium falciparum 3D7 (PF3D7_0213400) (Q7YTF7 1-343): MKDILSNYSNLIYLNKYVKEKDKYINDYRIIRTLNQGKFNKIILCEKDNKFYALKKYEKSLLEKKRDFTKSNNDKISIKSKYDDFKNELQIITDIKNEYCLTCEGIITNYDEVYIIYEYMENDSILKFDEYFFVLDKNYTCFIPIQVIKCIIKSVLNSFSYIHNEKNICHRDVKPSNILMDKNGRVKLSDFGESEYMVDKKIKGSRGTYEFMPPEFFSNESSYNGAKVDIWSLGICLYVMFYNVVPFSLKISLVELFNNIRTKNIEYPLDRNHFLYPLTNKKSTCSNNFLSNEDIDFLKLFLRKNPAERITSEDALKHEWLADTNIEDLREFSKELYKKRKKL

[8] = biological target: Calcium-dependent protein kinase 4 (Plasmodium falciparum (isolate 3D7)) (UniProt Q8IBS5); experiment: PfCDPK4 kinase inhibitors, biochemical, TCAMS library (AID 1159588; cut-off not given, nearly all actives have IC50 up to about 0.91 µM); settings: recombinant PfCDPK4, Kinase-Glo ATP depletion luminescence
Sequence of Calcium-dependent protein kinase 4 (Plasmodium falciparum (isolate 3D7)) (Q8IBS5 whole entry, looked up): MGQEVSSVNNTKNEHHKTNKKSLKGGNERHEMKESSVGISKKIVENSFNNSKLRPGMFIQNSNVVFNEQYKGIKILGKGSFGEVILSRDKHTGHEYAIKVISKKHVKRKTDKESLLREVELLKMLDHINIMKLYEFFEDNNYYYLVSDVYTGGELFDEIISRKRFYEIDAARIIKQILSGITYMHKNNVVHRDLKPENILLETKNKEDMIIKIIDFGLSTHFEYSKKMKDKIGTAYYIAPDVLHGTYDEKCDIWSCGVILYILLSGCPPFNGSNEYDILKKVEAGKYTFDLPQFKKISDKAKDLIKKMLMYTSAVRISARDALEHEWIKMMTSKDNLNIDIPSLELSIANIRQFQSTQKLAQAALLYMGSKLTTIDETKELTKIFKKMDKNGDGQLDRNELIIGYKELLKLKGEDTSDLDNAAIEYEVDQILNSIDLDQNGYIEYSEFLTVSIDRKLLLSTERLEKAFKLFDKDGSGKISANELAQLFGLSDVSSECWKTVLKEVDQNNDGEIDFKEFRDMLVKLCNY

| SMILES | growth inhibition [1] | inhibition [2] | inhibition [3] | growth inhibition [4] | outcome [5] | outcome [6] | outcome [7] | outcome [8] |
| --- | --- | --- | --- | --- | --- | --- | --- | --- |
| Cc1ncc(CN2CCC(C(=O)Nc3ccc(-c4nc5ccccc5o4)cc3)CC2)s1 | 92% (active) | -14% | 1% | 82% (active) | inactive | inactive | inactive | inactive |
| CN(C)CCCNCc1ccc(-c2ccc(F)c(Cl)c2)o1 | 69% (active) | 29% | -7% | 93% (active) | inactive | inactive | inactive | inactive |
| COc1ccc2c(NN=Cc3ccccc3F)cc(C)nc2c1 | 12% | 4% | 2% | 90% (active) | inactive | inactive | inactive | inactive |
| COc1ccc(-c2onc(C(F)(F)F)c2-c2cc3ccccc3o2)c(O)c1 | 15% | 6% | 0% | 93% (active) | inactive | inactive | inactive | inactive |
| NC(=NCc1ccccc1)Nc1cccc(Cc2ccccc2)n1 | 52% (active) | 57% (active) | 0% | 85% (active) | inactive | inactive | inactive | inactive |
| Cc1cccc2[nH]c(-c3cccc(-c4cccc(CN5CCN(c6ccc(C#N)cn6)CC5)c4)c3)nc12 | 34% | 11% | -5% | 94% (active) | inactive | inactive | inactive | inactive |
| NC(N)=Nc1ccc(Cc2ccc(N=C(N)N)cc2)cc1 | 94% (active) | 35% | -1% | 93% (active) | inactive | inactive | inactive | inactive |
| COc1cc(NC(=O)c2sc(-c3ccc(Cl)cc3)cc2NC(=O)c2cccc(N(C)C)c2)ccc1OCCN1CCCC1 | 67% (active) | 49% | -3% | 99% (active) | inactive | inactive | inactive | inactive |
| Cc1nc(-c2ccc(C#N)cc2)sc1C(=O)NCCCCN1CCC(c2ccc3c(c2OCCO)CCCC3)CC1 | 10% | 14% | 6% | 99% (active) | inactive | inactive | inactive | inactive |
| NC(N)=NC(=O)Nc1cc(Cl)c(Br)c(Cl)c1 | 101% (active) | 6% | 4% | 101% (active) | inactive | inactive | inactive | inactive |
| Clc1ccc(CCNCCCCCCNCCc2ccc3c(c2)OCO3)cc1 | 11% | 23% | 7% | 91% (active) | inactive | inactive | inactive | inactive |
| COc1cc2c(cc1OC)CN(CCc1ccc(NC(=O)c3cc4cc(Cl)ccc4[nH]3)cc1)CC2 | 6% | 3% | 2% | 90% (active) | inactive | inactive | inactive | inactive |
| CCOC(=O)c1c(-c2ccccc2)[nH]c2c(sc3ccccc32)c1=O | 65% (active) | 2% | -5% | 97% (active) | inactive | inactive | inactive | inactive |
| CCn1cc(C=C2Oc3c(ccc(O)c3CN3CCCCC3)C2=O)c2ccccc21 | 99% (active) | -9% | -3% | 101% (active) | inactive | inactive | inactive | inactive |
| COc1ccc(-c2cnc3ccc(NCc4ccc(F)cc4)nn23)cc1OC | 99% (active) | 35% | -2% | 97% (active) | inactive | inactive | inactive | inactive |
| OCc1c(Cl)cc(Cl)cc1CNCCCNc1nc2ccccc2[nH]1 | 2% | -6% | -2% | 102% (active) | inactive | inactive | inactive | inactive |
| COc1ccc2nccc(N3CCC(CCNCc4ccc5c(n4)NC(=O)CO5)CC3)c2c1 | 50% (active) | 22% | -1% | 101% (active) | inactive | inactive | inactive | inactive |
| N#Cc1cncc(-c2nc3c(N4CCC(Cc5ccccc5)CC4)cccc3n2CCNCc2ccccc2)c1 | 99% (active) | 2% | -1% | 99% (active) | inactive | inactive | inactive | inactive |
| CC1CN(Cc2cccc(F)c2)CCN1c1ccc(NC(=O)c2cccs2)cc1 (stereo not drawn) | 96% (active) | -1% | -2% | 96% (active) | inactive | inactive | inactive | inactive |
| Cc1[nH]c(C)c(-c2ccc(/C=C/c3ccccn3)cc2)c(=O)c1Cl | 96% (active) | -9% | -2% | 97% (active) | inactive | inactive | inactive | inactive |
| Cc1cc(N)c2cc(NC(=O)c3cc4ccccc4s3)ccc2n1 | 99% (active) | 100% (active) | 2% | 101% (active) | inactive | inactive | inactive | inactive |

| SMILES | growth inhibition [1] | inhibition [2] | inhibition [3] | growth inhibition [4] | outcome [5] | outcome [6] | outcome [7] | outcome [8] |
| --- | --- | --- | --- | --- | --- | --- | --- | --- |
| O=C(Nc1ccc(-c2cccc(-c3nc4ccc(C(F)(F)F)cc4[nH]3)c2)cc1)c1csnn1 | 25% | 42% | -2% | 98% (active) | inactive | inactive | inactive | inactive |
| CC1(CCCCN2CCC(Cc3ccccc3)CC2)C(=O)Nc2ccccc21 (stereo not drawn) | 28% | 66% (active) | -8% | 100% (active) | inactive | inactive | inactive | inactive |
| COc1cc(NC(=O)Nc2cc(C)nc3ccccc23)cc(OC)c1 | 57% (active) | 5% | -4% | 104% (active) | inactive | inactive | inactive | inactive |
| COc1ccc2nccc(N(C)CC3(O)CCC(NCc4ccc5c(n4)NC(=O)CS5)CC3)c2n1 (stereo not drawn) | 23% | 1% | -1% | 98% (active) | inactive | inactive | inactive | inactive |
| O=C(NC1CCN(c2ccnc3cc(Cl)ccc23)C1)c1ccc(C(F)(F)F)cc1 (stereo not drawn) | 57% (active) | 37% | 4% | 101% (active) | inactive | inactive | inactive | inactive |
| Cc1cccc2[nH]c(-c3cccc(-c4cccc(CNCCNC(=O)c5ccnn5C)c4)c3)nc12 | 71% (active) | 26% | -3% | 100% (active) | inactive | inactive | inactive | inactive |
| CCCCCCN1CCC(CNCc2cccc(Cl)c2)CC1 | 13% | 8% | 1% | 85% (active) | inactive | inactive | inactive | inactive |
| CCOc1ccc(C2CCN(CCN3CCC(NC(=O)c4ccc(-c5ccc(C(F)(F)F)cc5)cc4)CC3)CC2)c(OCC2CC2)c1 | 65% (active) | 13% | -9% | 99% (active) | inactive | inactive | inactive | inactive |
| Nc1nc2c(c(=O)[nH]1)CN(S(=O)(=O)c1ccc(C(=O)N[C@@H](CCC(=O)O)C(=O)O)cc1)CC2 | 96% (active) | 49% | 6% | 95% (active) | inactive | inactive | inactive | inactive |
| FC(F)(F)c1ccccc1OCc1cc(-c2ccncc2)c(COc2ccccc2C(F)(F)F)cc1C1=CCNCC1 | 81% (active) | 31% | -2% | 98% (active) | inactive | inactive | inactive | inactive |
| C[C@@H](Oc1cc(-n2cnc3ccc(NC(=O)CCN4CCCCC4)cc32)sc1C(N)=O)c1ccccc1Cl | 60% (active) | 36% | 3% | 101% (active) | inactive | inactive | inactive | inactive |
| Clc1cccc(C23N=C(Nc4nc5ccccc5[nH]4)NC2(c2ccccc2)NC(Nc2nc4ccccc4[nH]2)=N3)c1 (stereo not drawn) | 88% (active) | -3% | -3% | 85% (active) | inactive | inactive | inactive | inactive |
| COc1ccc2c(c1)c(C1CCN(CCCCNC(=O)c3ccc(-c4ccc(C(F)(F)F)cc4)cc3)CC1)cn2C(C)C | 21% | 26% | 0% | 99% (active) | inactive | inactive | inactive | inactive |
| Cc1nnc2c(NC(=O)/C=C/c3ccc(OC(F)(F)F)cc3)cc3cc(Cl)ccc3n12 | 99% (active) | 19% | 4% | 94% (active) | inactive | inactive | inactive | inactive |
| COCCn1c(Sc2ccc(C#N)c([N+](=O)[O-])c2)nnc1-c1ccc(N(C)C)cc1 | 66% (active) | 2% | -6% | 89% (active) | inactive | inactive | inactive | inactive |
| CN(C)c1ccc(C2c3nc[nH]c3CCN2C(=O)Nc2cccc([N+](=O)[O-])c2)cc1 (stereo not drawn) | 15% | -5% | 1% | 98% (active) | inactive | inactive | inactive | inactive |
| CCn1c(Sc2ccc(C#N)c([N+](=O)[O-])c2)nnc1-c1cccc(Cl)c1 | 88% (active) | -5% | -2% | 95% (active) | inactive | inactive | inactive | inactive |
| NC1CCN(Cc2ccc(-c3cccc(-c4nc5ccccc5[nH]4)c3)cc2)C1 (stereo not drawn) | -3% | 19% | 5% | 98% (active) | inactive | inactive | inactive | inactive |
| COc1cccc(-c2[nH]c3ccccc3c2CN2CCC(c3c(C)cccc3C)CC2)c1 | 24% | 32% | 3% | 99% (active) | inactive | inactive | inactive | inactive |
| COc1cc(Nc2nccc(N3CCC(NC(=O)C(C)c4ccc(Cl)cc4)C3)n2)cc(OC)c1OC (stereo not drawn) | 90% (active) | 2% | -7% | 97% (active) | inactive | inactive | inactive | inactive |
